Screening data (PubChem)
The list is not random: actives were taken first. Their share in the collection is about 1.8%.
GSTO1 inh = inhibitors of recombinant GSTO1, primary screen, counter-screen for RBBP9 inhibitor project, biochemical, fluorescence polarization; Glutathione S-transferase omega-1 (Homo sapiens), P78417; activity-based probe fluorescence polarization; inhibition, % at 5.96 µM; 300,000 compounds, 1.1% hits; AID 1974, 2009;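 active = inhibition above the campaign mean inhibition plus 3 SD, cut at about 35% in these data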
LYPLA1 inh = LYPLA1 inhibitors, primary screen, counter-screen for PME1 inhibitor project, biochemical, fluorescence polarization, FP-Rh probe ABPP; Acyl-protein thioesterase 1 (Homo sapiens), O75608; recombinant LYPLA1; inhibition, % at 5.9 µM; 320,000 compounds, 0.16% hits; AID 2174, 2009;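 active = inhibition above the mean of all tested compounds plus 3 SD, set per campaign, cut at about 14% in these data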;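 note: inhibitors block serine hydrolase probe labeling of LYPLA1 so polarization falls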
PAD4 FP inh = human PAD4 inhibitors, primary screen, biochemical, fluorescence polarization, 1536-well format; 330,000 compounds, 0.41% hits; Protein-arginine deiminase type-4 (Homo sapiens), Q9UM07; recombinant PAD4, RCA probe fluorescence polarization; inhibition, % at 6.36 µM;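 active = percent inhibition above a cutoff equal to the mean of all tested compounds plus 3 SD, cut at about 15% in these data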
Target sequence (Q9UM07 whole entry, looked up): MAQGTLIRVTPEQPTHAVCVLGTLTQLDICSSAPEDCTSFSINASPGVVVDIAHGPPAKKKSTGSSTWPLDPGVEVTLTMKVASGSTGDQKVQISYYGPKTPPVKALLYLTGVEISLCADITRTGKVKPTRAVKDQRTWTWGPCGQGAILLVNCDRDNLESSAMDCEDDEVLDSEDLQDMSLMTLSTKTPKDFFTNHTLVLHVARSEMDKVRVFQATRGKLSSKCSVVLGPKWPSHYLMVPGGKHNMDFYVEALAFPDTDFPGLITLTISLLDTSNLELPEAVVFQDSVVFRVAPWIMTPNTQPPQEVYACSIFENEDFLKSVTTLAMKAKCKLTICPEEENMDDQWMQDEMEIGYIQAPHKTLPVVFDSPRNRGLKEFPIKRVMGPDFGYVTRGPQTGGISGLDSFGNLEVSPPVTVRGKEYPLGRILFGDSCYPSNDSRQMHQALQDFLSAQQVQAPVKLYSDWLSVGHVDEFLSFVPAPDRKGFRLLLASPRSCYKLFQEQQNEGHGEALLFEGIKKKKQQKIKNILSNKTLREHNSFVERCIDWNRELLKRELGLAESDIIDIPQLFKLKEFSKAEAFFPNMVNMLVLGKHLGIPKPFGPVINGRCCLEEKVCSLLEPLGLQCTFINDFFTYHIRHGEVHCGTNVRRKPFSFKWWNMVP
LYPLA2 counter = LYPLA2 inhibitors, primary screen, counter-screen for PME1 inhibitor project, biochemical, fluorescence polarization, FP-Rh probe ABPP; Acyl-protein thioesterase 2 (Homo sapiens), O95372; recombinant LYPLA2; inhibition, % at 5.9 µM; 320,000 compounds, 0.38% hits; AID 2177, 2009;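 active = inhibition above the screen-wide mean plus 3 SD, limit set per campaign, cut at about 26% in these data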
Fam108B inh = mouse Fam108B serine hydrolase inhibitors, primary screen, counter-screen for RBBP9 inhibitor project, biochemical, fluorescence polarization. recombinant Fam108B, FP-Rh probe fluorescence polarization. inhibition, % at 9.51 µM. 300,000 compounds, 0.33% hits. AID 1947, 2009;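 active = inhibition above the screen mean inhibition plus 3 SD, computed separately per campaign, cut at about 18% in these data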;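 note: inhibitors lower polarization as less probe binds the enzyme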
PME-1 primary = PME-1 inhibitors via competitive probe labeling, primary screen, biochemical, fluorescence polarization, FP-Rh probe, HTS. Protein phosphatase methylesterase 1 (Homo sapiens), Q9Y570. recombinant PME-1. inhibition, % at 5.9 µM. 320,000 compounds, 0.53% hits;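 active = inhibition above the campaign mean of all compounds plus 3 SD, cut at about 26% in these data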;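 note: competitive labeling of PME-1 active site by serine hydrolase directed probe; inhibitors block probe labeling so polarization falls and inhibition rises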
GSTO1 confirm = GSTO1 inhibitor hit confirmation, counter-screen for RBBP9 inhibitor project, biochemical, fluorescence polarization, triplicate; shares compounds with GSTO1 inh; recombinant GSTO1, probe fluorescence polarization; inhibition, % at 5.96 µM; 2,400 compounds, 54% hits;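 active = inhibition above the primary screen's cutoff, its mean inhibition plus 3 SD, cut at about 35% in these data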;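 note: loss of polarization as inhibitors block binding of rhodamine sulfonate ester activity probe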
GSTO1 ABPP inh = inhibitors of purified human GSTO1, late-stage follow-up, biochemical, gel ABPP, SE-Rh probe, percent inhibition; shares compounds with GSTO1 inh; recombinant GSTO1, gel ABPP SE-Rh probe fluorescence; inhibition, % at 1 µM; 130 compounds, 30% hits; AID 463110, 2010;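 active = inhibition of the enzyme GSTO1 above about 75%, limit read from the data; inactive = inhibition below that limit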
A number is an active result; - = inactive; . = no result given.

SMILES	GSTO1 inh	LYPLA1 inh	PAD4 FP inh	LYPLA2 counter	Fam108B inh	PME-1 primary	GSTO1 confirm	others
CCCn1c(=O)c(C(=O)OCC)c(O)c2cc(Br)ccc21	-	-	-	-	-	-	.
Cc1cc(C)c[n+](C2=C([O-])c3ccccc3C(=O)/C2=N\S(=O)(=O)c2cccs2)c1	81	-	-	-	-	-	88
Cc1cc(C(=O)CCl)c(C)n1-c1cccc([N+](=O)[O-])c1	96	-	-	-	-	-	94
CCSc1nnc(NC(=O)C(C)C)s1	-	-	-	-	-	-	.
Cc1cccc(CC(=O)NCCN2CCOCC2)c1	-	-	-	-	-	-	.
CCSc1nnc(NC(=O)C2CC(=O)N(Cc3ccccc3)C2)s1 (stereo not given)	-	-	-	-	-	-	.
Cc1cccc(CN2CCN(C(=O)CCl)CC2)c1	96.2	-	-	-	-	-	99.0	GSTO1 ABPP inh=-
COc1cccc(-c2[nH]nc3c2C(c2ccsc2)C(C#N)=C(N)O3)c1 (stereo not given)	51	-	-	-	-	-	-
COc1cc(/C=C2\S/C(=N/S(=O)(=O)c3ccccc3)NC2=O)c([N+](=O)[O-])cc1OC	38.1	-	-	-	-	-	-
CC(=O)C1=C(c2ccc(Br)cc2)C(=O)c2ccccc2C1=O	38.6	-	-	-	-	-	-
COc1ccc(NC(=O)c2cc(CC(C)C)nc3ccccc23)cc1	-	-	-	-	-	-	.
COc1cc(-c2nnc(SCC(=O)c3ccc(C)cc3)o2)cc(OC)c1OC	38	-	-	-	-	-	-
COc1ccccc1NC(=O)Nc1nc(CC(=O)Nc2ccc(F)cc2)cs1	-	-	-	-	-	-	.
CCC(C)CCN1CCN=C1Nc1ccccc1 (stereo not given)	-	-	-	-	-	-	.
Cc1cc(-c2ccccc2)nc(N/N=C/c2ccccc2)n1	-	-	-	-	-	-	.
CCOc1ccc(C(c2c(C)[nH][nH]c2=O)c2c(C)[nH][nH]c2=O)cc1OC	42.1	-	-	-	-	-	-
COc1cccc(C(C(=O)NC2CCCCC2)N(CC2CCCO2)C(=O)CNC(=O)c2ccco2)c1 (stereo not given)	-	-	-	-	-	-	.
COc1cccc2c(SCC(=O)N/N=C/c3ccc(O)c(O)c3)cc(C)nc12	62	-	-	-	-	-	-
COc1ccc(N(C(=O)Cc2cccs2)C(C(=O)NC2CCCC2)c2ccncc2)cc1 (stereo not given)	-	-	-	-	-	-	.
CC(=O)N(Cc1ccc(F)cc1)C1=C(NCCc2ccccc2)C(=O)c2ccccc2C1=O	44.3	-	-	-	-	-	45.8
COc1ccc(S(=O)(=O)/N=C2/NC(=O)/C(=C\c3cc(OC)c(OC)cc3[N+](=O)[O-])S2)cc1	-	-	-	-	-	-	.
O=C(O)C1Cc2ccccc2CN1C(=O)CCl (stereo not given)	70.3	-	-	-	-	-	97.6	GSTO1 ABPP inh=82.0
COc1c2occc2c(OC)c2c(=O)cc(C(F)(F)C(F)(F)F)oc12	-	-	-	-	-	-	.
Cc1ccc(S(=O)(=O)Nc2ccc(N=Nc3ccc(O)cc3)cc2)cc1	-	-	-	-	-	-	.
Cc1onc(-c2ccccc2)c1C(=O)OCC(=O)N1CCN(c2ccccc2)CC1	-	-	-	-	-	-	.
SMILES	GSTO1 inh	LYPLA1 inh	PAD4 FP inh	LYPLA2 counter	Fam108B inh	PME-1 primary	GSTO1 confirm	others
COc1cc(-n2c(C)nc3cc(C(=O)O)ccc32)cc(OC)c1OC	-	-	-	-	-	-	.
CSc1nc(N)nc2c1ncn2CC(=O)NCCCc1ccccc1	.	.	-	.	.	.	.
O=C(Nc1ccccc1O)c1ccc2c(c1)C(=O)N(N1C(=O)c3ccccc3C1=O)C2=O	-	-	-	-	-	-	.
O=C(NN=C1C2CC3CC(C2)CC1C3)c1ccncc1	-	-	-	-	-	-	.
Nc1nnc(CC(=O)N/N=C/c2cc([N+](=O)[O-])cc(Br)c2O)s1	41	-	-	-	-	-	71
Cc1oc2c(c1C(=O)N1CCC(C)CC1)C(=O)c1ccccc1C2=O	39.5	-	-	-	-	-	-
Cc1nc2c(O)cccc2cc1CO	50	-	-	-	-	-	-
Cc1cc(C(=O)N/N=C/c2ccc(-c3cccc(Cl)c3Cl)o2)n[nH]1	-	-	-	-	-	-	.
N#CC(C#N)=c1ccc2c(c1)NC1(CCCCC1)N=2	68	-	-	-	-	-	50
COc1ccccc1C(=O)Nc1nc(-c2cccs2)c(NC(C)=O)s1	39	-	-	-	-	-	-
CC(C)(C)OC(=O)N1CCC(c2cc(=O)n3[nH]c(-c4ccc(Cl)cc4)cc3n2)CC1	-	-	-	-	-	-	.
O=C(O)Cc1c[nH]c2cccc(O)c12	42	-	-	-	-	-	-
O=C1/C(=C\c2cc([N+](=O)[O-])ccc2O)SC(=S)N1Cc1ccc(Cl)cc1	-	-	-	-	-	-	.
COc1ccc(N2C3=C(CC4=C2CCCC4=O)C(=O)CCC3)cc1	58.0	-	-	-	-	-	-
CCc1cccc(NC(=O)C2CCCN(S(=O)(=O)c3cccnc3)C2)c1 (stereo not given)	-	-	-	-	-	-	.
Oc1ccc(Nc2nc(-c3ccc4ccccc4c3)cs2)cc1	-	-	-	-	-	-	.
Cc1cc(N2CCN(C)CC2)nc2ccc(NC(=S)N3CCN(c4ccccn4)CC3)cc12	-	-	-	-	-	-	.
